Compounds without any hit were thinned out: in the full panel of roughly 79,000, 15% have a hit. Active and inactive are the calls of the source. Cut-off read from the data, not from the text of the source: active = growth inhibition above about 70%; inactive = the rest.
Columns and labels:
[1] = NCI Yeast Anticancer Drug Screen. Data for the rad50 strain (AID 155);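 note: 0% = growth of vehicle-only cultures of the same strain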; settings: S. cerevisiae rad50 strain growth inhibition; at 50.0 µM; stronger effect = higher value
Procedure, shortened: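 Vehicle-treated cultures provide the reference for the growth inhibition reported for compound-exposed, repair-deficient yeast.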

[2] = NCI Yeast Anticancer Drug Screen. Data for the mec2-1 strain (AID 157); settings: S. cerevisiae mec2-1 strain, at 50.0 µM, stronger effect = higher value
Procedure, shortened: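 Strain: mec2-1 (DNA repair/cell cycle alteration). Compound exposure, then growth measured; inhibition expressed relative to vehicle.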

[3] = NCI Yeast Anticancer Drug Screen. Data for the sgs1 mgt1 strain (AID 161);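 note: 0% = growth of cultures given vehicle only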; settings: S. cerevisiae sgs1 mgt1 strain, at 50.0 µM, stronger effect = higher value
Procedure, shortened: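 Genetically altered yeast, compound exposure, growth inhibition relative to vehicle.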

[4] = NCI Yeast Anticancer Drug Screen. Data for the cln2 rad14 strain (AID 165);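 note: 0% = growth equal to vehicle treated cultures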; settings: S. cerevisiae cln2 rad14 strain, at 50.0 µM, stronger effect = higher value
Procedure, shortened: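 Compounds are applied to the cln2 rad14 yeast strain, and growth is then compared with that of vehicle-treated cultures to give inhibition.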

[5] = NCI Yeast Anticancer Drug Screen. Data for the bub3 strain (AID 167); settings: S. cerevisiae bub3 mutant strain, at 50.0 µM, stronger effect = higher value
Procedure, shortened: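 Mutant yeast screening strain plus compound; vehicle-treated cultures serve as the 0% inhibition reference.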

[6] = NCI Yeast Anticancer Drug Screen. Data for the mlh1 rad18 strain (AID 175); settings: S. cerevisiae mlh1 rad18 strain growth inhibition; at 50.0 µM; stronger effect = higher value
Procedure, shortened: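 Read-out is yeast growth inhibition, calculated against vehicle-only controls. The compound was applied to a strain engineered with DNA damage repair alterations.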

Measured: growth inhibition

CC1(C)[C@@H]2CC[C@]1(C)[C@H](OC(=O)/C=C/c1ccccc1)C2
inactive: [1] 1.9% | [2] -39.8% | [3] -11.4% | [4] 8.5% | [5] -16% | [6] -1.5%

CCCCCCN(CCCCCC)C1=CC(=O)C(=O)c2ccccc21
inactive: [1] 52.9% | [2] 31.8% | [3] 48.4% | [4] 60% | [5] 35.1% | [6] 54.2%

Cc1cc(S(=O)(=O)Nc2n[nH]c(N)n2)c(Cl)cc1Cl
inactive: [1] -52% | [2] 1.55% | [3] -56% | [4] -51% | [5] 9.4% | [6] -48.5%

COC(=O)C(=[N+]=[N-])C(=O)c1ccccc1[N+](=O)[O-]
inactive: [1] 30.5% | [2] 27.4% | [3] 15.8% | [4] 18.5% | [5] 6.9% | [6] 14.5%

CC(C)(CCC(=O)O)CCC(=O)O
inactive: [1] 16.3% | [2] 17.6% | [3] 15.8% | [4] -6.05% | [5] -4% | [6] 36%

O=C(Nc1ccccc1F)c1c(O)nc2sccn2c1=O
inactive: [1] 50.4% | [2] -2.8% | [3] 38.5% | [4] -4.15% | [5] 38.1% | [6] 34%

CC(C)CC1=C(N(C)C)C(=O)C=C(N(C)C)C1=O
inactive: [1] -0.35% | [2] -9.4% | [3] 10.2% | [4] -5.65% | [5] -9.85% | [6] -13.4%

Cn1cnc(CCc2ccccc2)n1
inactive: [1] -8.95% | [2] -3.05% | [3] -24.2% | [4] -19% | [5] -24.1% | [6] -11.2%

COC1(OC)C2(Cl)C(Cl)=C(Cl)C1(Cl)C1CCCCC12 (configuration not stated)
inactive: [1] 12.7% | [2] 11.1% | [3] 15.5% | [4] -57% | [5] -5.15% | [6] 2.3%

CC[N+](C)(CC)CCOC(=O)C(c1ccccc1)C(O)C1CCCC1 (configuration not stated)
inactive: [1] -6.85% | [2] 3.45% | [3] -0.2% | [4] -6.2% | [5] 20.9% | [6] -8.15%

CC1(C)C2CCC(CN)C1C2 (configuration not stated)
inactive: [1] -11.4% | [2] -44.6% | [3] -1.7% | [4] 13.3% | [5] -20.1% | [6] -15.6%

O=C(Cc1ccccc1)NNC(=O)Nc1ccccc1
inactive: [1] 4% | [2] -3.6% | [3] 9.4% | [4] -26.6% | [5] 2.5% | [6] 1.05%

CC(C)C[C@H](NC(=O)[C@H](CCc1ccccc1)NC(=O)c1ccc2ccccc2n1)B(O)O
active: [4] 73.8% | [5] 84.7% | [6] 82.5%
inactive: [1] 60.8% | [2] 64.7% | [3] 55.5%

CN1C(=O)N(C)C2(CCN(CC(CC3OCCO3)c3ccc(F)cc3)CC2)C1=O (configuration not stated)
inactive: [1] -15.8% | [2] 7.85% | [3] 0.4% | [4] 2.5% | [5] -6.8% | [6] -1.55%

CCCCOC(=O)NC(=O)c1cn(CCSCCOC(=O)NCCCCCCNC(=O)OCCSCCn2cc(C(=O)NC(=O)OCCCC)c(=O)[nH]c2=O)c(=O)[nH]c1=O
inactive: [1] -15.2% | [2] -12.5% | [3] -9.55% | [4] 2.15% | [5] -15.9% | [6] -15.4%

O=C(Cn1ccnc1[N+](=O)[O-])c1ccc(F)cc1
inactive: [1] 62.8% | [2] -13.9% | [3] 33.9% | [4] 4.6% | [5] -9.9% | [6] 13.3%

CC(=O)c1c(C)nc(SSc2nc(C)c(C(C)=O)c(-c3ccc(Cl)cc3)c2C#N)c(C#N)c1-c1ccc(Cl)cc1
inactive: [1] -30.8% | [2] -7.8% | [3] -15.9% | [4] 6.35% | [5] -26.2% | [6] -2.2%

Cc1cc(C)[n+](C)c(/C=C\c2ccc(Cl)cc2)n1
inactive: [1] 7.3% | [2] -6.95% | [3] 10.8% | [4] 3% | [5] -4.45% | [6] 12.9%

O=C(Nc1ccccc1C(F)(F)F)Oc1ccc(Cl)cc1Cc1ccccc1
active: [1] 99.4% | [2] 99.6% | [3] 99.7% | [4] 99.3% | [5] 99.2% | [6] 99.5%

Cc1nn(C(=O)c2ccncc2)c2c1C(c1ccccc1[N+](=O)[O-])SC(N)=N2 (configuration not stated)
inactive: [1] 21.4% | [2] 6.15% | [3] 40.1% | [4] 26.1% | [5] 43.6% | [6] 18.9%

NC(=O)N/N=C\CC(O)(C(F)(F)Cl)C(F)(F)Cl
inactive: [1] -33.9% | [2] -29.2% | [3] -15.6% | [4] -1.5% | [5] 3.2% | [6] -3.1%

CC(=O)OCCC(C)Nc1ccnc2cc(Cl)ccc12 (configuration not stated)
inactive: [1] -11.7% | [2] -7.45% | [3] 6.35% | [4] 13.2% | [5] -3.75% | [6] 12.2%

CC(=O)N(CN1C(=O)CCC1C(=O)O)c1ccccc1 (configuration not stated)
inactive: [1] 20.1% | [2] -0.55% | [3] -8.5% | [4] 1.55% | [5] 0.7% | [6] -31.3%

CC(Nc1ccc(Br)cc1[N+](=O)[O-])C(=O)O (configuration not stated)
inactive: [1] 22.1% | [2] 11.6% | [3] 58.2% | [4] 19.1% | [5] 30.8% | [6] 6.95%

NNC(=O)c1ccc2ccccc2c1O
inactive: [1] 17.4% | [2] 14.8% | [3] 17.1% | [4] 0.05% | [5] 22.1% | [6] 49%

OCC1OC(n2c(=S)[nH]c3ccccc32)C(O)C1O (configuration not stated)
inactive: [1] 9.4% | [2] -0.9% | [3] 5.4% | [4] 1.2% | [5] 4.4% | [6] 7.4%

COc1ccc2c(c1)C1(C)CCCC(C)(CO)C1CC2 (configuration not stated)
inactive: [1] 37% | [2] -0.3% | [3] 20.2% | [4] 3.95% | [5] 1.4% | [6] -10.8%

c1ccc(CN2C3C4N(Cc5ccccc5)C2C2N(Cc5ccccc5)C(C(N2Cc2ccccc2)N4Cc2ccccc2)N3Cc2ccccc2)cc1
inactive: [1] 10.1% | [2] 2.35% | [3] 21.9% | [4] 3.2% | [5] 11.8% | [6] -3.6%

CC(C)(C)OC(=O)C1CCC/C1=N/Nc1ccc([N+](=O)[O-])cc1[N+](=O)[O-] (configuration not stated)
inactive: [1] -38.3% | [2] -46% | [3] 10.3% | [4] 24.2% | [5] 20.7% | [6] -11.6%

O=[N+]([O-])c1ccc(Nc2ccc(Cl)cc2)c2nonc12
inactive: [1] -24.7% | [2] -7.9% | [3] 25.7% | [4] 18.4% | [5] 8.85% | [6] 23.4%

O=C(NCCCCNCCCNC(=O)OCc1ccccc1)OCc1ccccc1
inactive: [1] 14.7% | [2] -4.2% | [3] -2.65% | [4] -8.55% | [5] -20.4% | [6] -59.8%

CCOc1c(N=Nc2ccccc2)c(C)nn1C(N)=S
inactive: [1] -55.9% | [2] -24.6% | [3] 9.95% | [4] -40.9% | [5] 0.4% | [6] 3.4%

Cc1cccc(C)c1NCC1CO1 (configuration not stated)
inactive: [1] -17.4% | [2] -14.3% | [3] -6.3% | [4] 13.2% | [5] -17.6% | [6] -11.2%

N#Cc1c(C#N)c(-c2ccco2)n(/N=C/c2ccco2)c1N
inactive: [1] 4.55% | [2] 0.6% | [3] -34.5% | [4] -6.75% | [5] -25.8% | [6] -37.4%

C/C(=N\NC(=S)N1CCN(c2ncccn2)CC1)c1ccccn1
inactive: [1] -2.4% | [2] -7.1% | [3] -6.8% | [4] -21.8% | [5] 9.35% | [6] 4.2%

Nc1cc(N)nc(S(=O)O)n1
inactive: [1] 18.9% | [2] 2.85% | [3] 16.1% | [4] 10.7% | [5] 19.8% | [6] 35.9%

CN(C)C1CS(=O)(=O)OC2=C1COCC2 (configuration not stated)
inactive: [1] -16.4% | [2] 9.8% | [3] -0.7% | [4] -3.8% | [5] 15.8% | [6] 2.55%

Reference: PubChem BioAssay (NCI)
